Inconclusive results are not listed. A call without a number means that no potency is given here. Activity calls are given as the source filed them. Unless noted, calls follow the shape of the full dose curve.
Test system: not listed separately
Experiment: A High-Content qHTS Against Drug Library for the Identification of Small Molecules that Inhibit DYT1 Early Onset Primary Dystonia-Associated Cell Pathology (AID 1645839)
Conditions: HEK293 Flp-In EGFP-delE TorsinA, punctate imaging, 48 h; series mostly up to 46.1 µM
Procedure, shortened: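 Readout: %pathology, the punctate EGFP-TorsinA distribution from imaging, as the primary channel and cell count as the toxicity counterscreen. HEK293 Flp-In cells expressing delE TorsinA were induced with tetracycline and treated with compound for 48 h.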

Row | SMILES | Potency
1 | NCCS | inactive
2 | CC(C)NCC(O)COc1cccc2[nH]ccc12 (configuration not stated) | inactive
3 | CCN(CC)CCNC(=O)c1ccc(N)cc1 | inactive
4 | CCN1CCC[C@H]1CNC(=O)c1cc(S(N)(=O)=O)ccc1OC | inactive
5 | O=C1NC(=O)C(c2ccccc2)(c2ccccc2)N1 | inactive
6 | CC(=O)c1ccc(S(=O)(=O)NC(=O)NC2CCCCC2)cc1 | inactive
7 | COc1ccccc1N1CCN(CCCNc2cc(=O)n(C)c(=O)n2C)CC1 | inactive
8 | CCN(CC)CCOC(=O)c1ccc(N)cc1 | inactive
9 | CN(C)CCC(c1ccccc1)c1ccccn1 (configuration not stated) | inactive
10 | NC(N)=Nc1nc(CSCC/C(N)=N/S(N)(=O)=O)cs1 | inactive
11 | Clc1ccc(Cn2c(CN3CCCC3)nc3ccccc32)cc1 | inactive
12 | C[N+](C)(C)CCCCCC[N+](C)(C)C | inactive
13 | CCCNC(=O)NS(=O)(=O)c1ccc(Cl)cc1 | inactive
14 | O=C(NCCN1CCOCC1)c1ccc(Cl)cc1 | inactive
15 | CC(=O)O[C@]1(C(C)=O)CC[C@H]2[C@@H]3C=C(Cl)C4=CC(=O)[C@@H]5C[C@@H]5[C@]4(C)[C@H]3CC[C@@]21C | inactive
16 | CCN(CC)C(=O)c1ccc(O)c(OC)c1 | inactive
17 | CC(=O)N[C@@H](CS)C(=O)O | inactive
18 | O=C1NCC2(CCN(CCc3ccccc3)CC2)O1 | inactive

Molecular target: Cytochrome P450 2D6 (Homo sapiens) (UniProt P10635)
Experiment: Cytochrome P450 family 2 subfamily D member 6 (CYP2D6) small molecule antagonists: luciferase biochemical (cell-free) qHTS assay (AID 1645840; active = well fitted inhibition curve with a large enough effect in the repeat runs; also: nearly all actives have a fitted effect of over 55% in size; also: potency is read from the fitted curve at half-maximal effect)
Conditions: P450-Glo CYP2D6 enzyme, luciferin luminescence, 1 h; series mostly up to 57.4 µM
Procedure, shortened: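 P450-Glo luminescent screen: recombinant CYP2D6 enzyme–proluciferin substrate mix preincubated with compound 10 min at room temperature, then NADPH regeneration added for 1 h at room temperature. Detection reagent added for 20 min; luciferin light read as relative luminescence units.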

Chain of Cytochrome P450 2D6 (Homo sapiens) (P10635 whole entry, looked up): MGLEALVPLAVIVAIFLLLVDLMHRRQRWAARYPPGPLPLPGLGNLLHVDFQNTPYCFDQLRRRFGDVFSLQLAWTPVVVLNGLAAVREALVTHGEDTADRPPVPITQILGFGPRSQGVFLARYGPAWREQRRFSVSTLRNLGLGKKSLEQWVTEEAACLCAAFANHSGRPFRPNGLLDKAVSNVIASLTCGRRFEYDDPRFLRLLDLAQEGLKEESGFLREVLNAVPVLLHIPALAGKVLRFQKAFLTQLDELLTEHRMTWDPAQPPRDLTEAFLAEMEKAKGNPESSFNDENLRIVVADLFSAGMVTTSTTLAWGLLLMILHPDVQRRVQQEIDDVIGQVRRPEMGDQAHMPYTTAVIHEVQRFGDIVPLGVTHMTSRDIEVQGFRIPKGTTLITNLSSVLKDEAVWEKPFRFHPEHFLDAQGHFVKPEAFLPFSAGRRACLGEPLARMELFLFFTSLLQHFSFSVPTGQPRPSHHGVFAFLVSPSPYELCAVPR

Row | SMILES | Potency
19 | NCCS | inactive
20 | CCN(CC)CCNC(=O)c1ccc(N)cc1 | inactive
21 | CCN1CCC[C@H]1CNC(=O)c1cc(S(N)(=O)=O)ccc1OC | inactive
22 | O=C1NC(=O)C(c2ccccc2)(c2ccccc2)N1 | inactive
23 | CC(=O)c1ccc(S(=O)(=O)NC(=O)NC2CCCCC2)cc1 | inactive
24 | Clc1ccc(Cn2c(CN3CCCC3)nc3ccccc32)cc1 | 0.309 µM (active)
25 | O=C(O)c1c(Cl)c(Cl)c(Cl)c(Cl)c1-c1c2cc(I)c(=O)c(I)c-2oc2c(I)c(O)c(I)cc12 | 4.25 µM (active)
26 | C[N+](C)(C)CCCCCC[N+](C)(C)C | inactive
27 | CCCNC(=O)NS(=O)(=O)c1ccc(Cl)cc1 | inactive
28 | O=C(NCCN1CCOCC1)c1ccc(Cl)cc1 | 9.77 µM (active)
29 | O=c1cc(-c2ccc(O)cc2)oc2cc(O)cc(O)c12 | 12 µM (active)
30 | CC(=O)O[C@]1(C(C)=O)CC[C@H]2[C@@H]3C=C(Cl)C4=CC(=O)[C@@H]5C[C@@H]5[C@]4(C)[C@H]3CC[C@@]21C | inactive
31 | CCN(CC)C(=O)c1ccc(O)c(OC)c1 | inactive
32 | CC(=O)N[C@@H](CS)C(=O)O | inactive

— PubChem BioAssay (NCATS)
